PubChem BioAssay (NCATS)
Results filed as inconclusive are left out. Active and inactive are the calls of the source. Unless noted, the call rests on the fitted dose curve; in most records, active means well fitted curve in either direction with a large enough effect (not every such curve was filed as active); inconclusive means small, poorly fitted or top-dose-only effect, or another doubt; inactive means flat fitted curve, though single readings scatter.

What was measured:
[1] = target: Lysosomal acid glucosylceramidase (Homo sapiens) (UniProt P04062); experiment: Glucocerebrosidase-p2 (AID 348; in the data active means potency below about 10 µM; further: potency means the concentration at half of the fitted maximal effect); settings: purified GBA, blue fluorogenic substrate, 40 min
Lysosomal acid glucosylceramidase (Homo sapiens), sequence (P04062 whole entry, looked up): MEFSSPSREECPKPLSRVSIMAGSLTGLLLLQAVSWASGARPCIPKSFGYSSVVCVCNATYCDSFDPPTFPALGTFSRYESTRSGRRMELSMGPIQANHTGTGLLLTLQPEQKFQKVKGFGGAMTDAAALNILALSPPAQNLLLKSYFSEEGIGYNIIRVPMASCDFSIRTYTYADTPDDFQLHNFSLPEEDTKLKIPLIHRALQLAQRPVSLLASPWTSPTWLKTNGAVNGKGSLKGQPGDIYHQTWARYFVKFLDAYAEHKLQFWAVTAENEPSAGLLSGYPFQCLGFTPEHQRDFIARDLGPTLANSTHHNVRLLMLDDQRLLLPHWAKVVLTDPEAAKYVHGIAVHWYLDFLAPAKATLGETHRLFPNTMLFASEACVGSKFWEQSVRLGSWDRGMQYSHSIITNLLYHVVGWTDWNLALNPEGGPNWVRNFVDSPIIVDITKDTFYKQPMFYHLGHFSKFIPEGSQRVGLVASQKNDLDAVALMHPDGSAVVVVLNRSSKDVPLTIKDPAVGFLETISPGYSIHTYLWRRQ
In short: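 Normal human glucocerebrosidase (0.2 nM) with blue fluorogenic substrate (80 uM final) in citrate/phosphate pH 5.9 with 10mM sodium taurocholate, 0.01% tween-20; 40 min RT, NaOH/glycine stop; fluorescence Ex 365/Em 440; AC50 from a titration from 0.6 nM upwards.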

[2] = AP1 Signaling Pathway (AID 357); settings: ME-180 AP-1-bla reporter, EGF-induced, beta-lactamase ratio, 5 h; at 7.69 µM (top of the series) unless noted;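 further: ME-180 reporter cells stimulated with EGF at its EC50 level; on the % scale 0 is the no-effect control and ±100 the full control effect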
In short: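 Beta-lactamase reporter under AP-1 response element, ME-180 background. Stimulus: EC50 EGF. Compound exposure 5 h, 37 °C. Detection: CCF4, 2.5 h RT, 460/530 nm. Values: AC50 from titration.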

[3] = target: Cytochrome P450 1A2 (Homo sapiens) (UniProt P05177); experiment: p450-cyp1a2 (AID 410; calls by dose curve; further: potency means the concentration at half of the fitted maximal effect;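 on activity change, negative = inhibition: -100% = full effect of reference inhibitor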); settings: recombinant CYP1A2, luciferin-ME demethylation, luminescence; series mostly up to 11.4 µM
Cytochrome P450 1A2 (Homo sapiens), sequence (P05177 whole entry, looked up): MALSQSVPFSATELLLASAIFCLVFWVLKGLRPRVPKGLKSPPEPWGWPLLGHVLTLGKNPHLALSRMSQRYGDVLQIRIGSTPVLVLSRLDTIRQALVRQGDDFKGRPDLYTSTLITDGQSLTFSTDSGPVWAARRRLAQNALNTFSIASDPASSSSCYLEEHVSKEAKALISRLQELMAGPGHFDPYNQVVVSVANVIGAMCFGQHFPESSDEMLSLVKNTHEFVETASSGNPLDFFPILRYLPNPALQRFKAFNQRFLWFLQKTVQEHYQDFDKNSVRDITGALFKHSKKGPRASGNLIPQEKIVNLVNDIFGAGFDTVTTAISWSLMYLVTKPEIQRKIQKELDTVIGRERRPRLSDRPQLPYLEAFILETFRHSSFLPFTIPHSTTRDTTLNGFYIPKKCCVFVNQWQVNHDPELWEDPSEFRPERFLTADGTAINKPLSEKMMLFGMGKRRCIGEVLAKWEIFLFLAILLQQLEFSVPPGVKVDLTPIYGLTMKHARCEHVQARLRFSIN
In short: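 Read-out is luminescence from luciferin produced by CYP1A2 demethylation of Luciferin-ME (100uM, at Km). Detection reagent stopped the 60 min NADPH-dependent reaction; signals were normalized to 57 uM furafylline.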

[4] = NFAT Signaling Pathway (AID 444); settings: Jurkat NFAT-bla M1, carbachol, beta-lactamase ratio, 5 h; at 7.69 µM (top of the series) unless noted;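 further: carbachol stimulus at about its EC50 of 1 µM final; on the % scale 0 is the no-effect control and ±100 the full control effect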
In short: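 Read-out: CCF4 FRET ratio (460 nm/530 nm) after 1 h RT dye loading, used for %activity and AC50 from titration series. Cells: Jurkat NFAT-β-lactamase/M1 line, treated with compound plus 1 uM carbachol for 5 h, 37 °C.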

[5] = Stat Signaling Pathway (AID 446); settings: ME-180 (cervical carcinoma) SIE beta-lactamase reporter, IL-6 stimulated, 5 h; at 7.69 µM (top of the series) unless noted;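 further: ME-180 cervical cancer cells given 40 pM IL-6 alongside compound; SIE-controlled beta-lactamase reporter measured as 460/530 nm FRET emission ratio; on the % scale 0 is the no-effect control and ±100 the full control effect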
In short: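 FRET read-out (405 nm excitation, 460/530 nm emission) of a beta-lactamase reporter under a STAT-inducible element in ME-180 cervical carcinoma cells. Cells with compound receive 40 pM IL-6 for 5 h. Values are normalised to AC90 stimulation and AC90 JAK-inhibitor controls.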

[6] = target: Glucocorticoid receptor (Homo sapiens) (UniProt P04150); experiment: GR-GFP Redistribution (AID 450;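 active means compounds whose dose series gives a full or clear partial fitted curve of increased nuclear translocation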; further: potency means the concentration at half of the fitted maximal effect); settings: U2OS GR-GFP nuclear translocation, laser cytometry, 2 h
Glucocorticoid receptor (Homo sapiens), sequence (P04150 whole entry, looked up, the tested form may be a part): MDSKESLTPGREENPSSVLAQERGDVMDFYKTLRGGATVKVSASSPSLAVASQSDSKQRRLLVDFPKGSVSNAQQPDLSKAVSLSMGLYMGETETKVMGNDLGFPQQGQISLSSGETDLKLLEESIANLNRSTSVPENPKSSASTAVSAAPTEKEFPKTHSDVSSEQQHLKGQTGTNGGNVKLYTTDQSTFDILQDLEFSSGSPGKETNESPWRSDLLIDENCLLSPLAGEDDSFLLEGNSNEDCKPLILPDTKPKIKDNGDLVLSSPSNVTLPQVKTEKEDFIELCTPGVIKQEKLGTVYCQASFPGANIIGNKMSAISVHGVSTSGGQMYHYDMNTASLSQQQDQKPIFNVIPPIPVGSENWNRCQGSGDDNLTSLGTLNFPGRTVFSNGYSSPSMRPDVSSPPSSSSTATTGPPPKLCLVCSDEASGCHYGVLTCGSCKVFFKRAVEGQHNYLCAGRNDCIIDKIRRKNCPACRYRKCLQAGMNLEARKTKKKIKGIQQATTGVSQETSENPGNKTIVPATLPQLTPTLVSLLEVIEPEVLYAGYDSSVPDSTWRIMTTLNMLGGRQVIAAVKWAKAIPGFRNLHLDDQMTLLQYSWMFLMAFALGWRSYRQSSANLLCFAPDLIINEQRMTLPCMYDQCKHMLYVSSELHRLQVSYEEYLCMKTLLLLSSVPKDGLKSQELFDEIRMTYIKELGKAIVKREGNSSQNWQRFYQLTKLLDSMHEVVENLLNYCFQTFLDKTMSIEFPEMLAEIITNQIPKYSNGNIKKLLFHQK

[7] = target: Glucocorticoid receptor (Homo sapiens) (UniProt P04150); experiment: GR-EFC Redistribution (AID 451; calls by dose curve; further: potency means the concentration at half of the fitted maximal effect); settings: CHO-K1 GR-EFC translocation, beta-gal luminescence, 2 h
In short: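 Translocation of GR-ED fusion to nuclear EA restores b-gal, read by luminescence after 1 h room-temperature detection. Engineered CHO-K1 biosensor cells, 1,000/well, exposed 2 h at 37 C to titrations up to 46 uM final.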

[8] = target: Mitogen-activated protein kinase 10 (Mus musculus) (UniProt Q61831); experiment: JNK3 AlphaScreen Assay (AID 530); settings: JNK3 lysate, c-Jun phosphorylation; series mostly up to 11.4 µM;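 further: kinase came from lysate of stimulated human HepG2 cells; signal reports phosphorylation of biotinylated GST-cJun 1-79 at Ser73 with 10 µM ATP; on the % scale 0 is the no-effect control and ±100 the full control effect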
In short: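 Kinase buffer: 20 mM Tris-HCl pH 7.6, 10 mM MgCl2, 1 mM DTT, 0.1 mM Na3VO4, 0.01% Tween-20; ATP 10 uM. Substrate biotin-GST-cJun(1-79), enzyme from activated HepG2 lysates. Detection by Ser73 phospho-antibody AlphaScreen.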

[9] = target: 3',5'-cyclic-AMP phosphodiesterase 4B (Homo sapiens) (UniProt Q07343); experiment: qHTS Assay for Inhibitors of PDE-IV (AID 607; active means well fitted activation curve with a large enough effect in the main read-out, with a control signal flat, not every such curve was filed as active; further: % of control where 0% means no effect); settings: HEK293 ACTOne CNG channel cells, membrane potential fluorescence; series mostly up to 22.9 µM
3',5'-cyclic-AMP phosphodiesterase 4B (Homo sapiens), sequence (Q07343 whole entry, looked up): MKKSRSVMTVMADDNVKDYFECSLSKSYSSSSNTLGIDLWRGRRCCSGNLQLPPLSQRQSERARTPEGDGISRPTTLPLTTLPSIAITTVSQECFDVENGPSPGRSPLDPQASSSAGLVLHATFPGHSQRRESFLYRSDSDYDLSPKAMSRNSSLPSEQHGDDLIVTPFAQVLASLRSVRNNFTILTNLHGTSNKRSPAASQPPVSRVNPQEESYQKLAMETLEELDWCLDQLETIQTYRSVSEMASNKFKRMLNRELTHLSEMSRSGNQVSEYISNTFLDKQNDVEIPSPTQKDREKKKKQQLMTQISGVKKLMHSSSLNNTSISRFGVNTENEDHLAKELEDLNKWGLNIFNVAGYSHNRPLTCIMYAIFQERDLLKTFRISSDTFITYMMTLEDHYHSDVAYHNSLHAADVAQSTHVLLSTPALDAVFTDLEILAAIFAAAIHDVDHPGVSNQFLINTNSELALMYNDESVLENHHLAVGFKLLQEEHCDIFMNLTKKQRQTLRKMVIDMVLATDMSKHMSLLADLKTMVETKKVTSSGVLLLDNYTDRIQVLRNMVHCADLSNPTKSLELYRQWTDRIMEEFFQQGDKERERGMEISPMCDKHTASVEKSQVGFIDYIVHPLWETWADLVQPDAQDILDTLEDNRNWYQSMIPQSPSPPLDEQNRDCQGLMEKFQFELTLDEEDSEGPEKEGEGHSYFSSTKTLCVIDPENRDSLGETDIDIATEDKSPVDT
In short: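 Cell-based read-out of cAMP via a modified cyclic nucleotide-gated channel and membrane potential dye (535/590 nm) in HEK293 cells expressing PDE4 endogenously. Compounds tested up to 22.9 uM final; 100 uM RO 20-1724 reference.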

[10] = target: Cytochrome P450 2C9 (Homo sapiens) (UniProt P11712); experiment: qHTS Assay for Inhibitors and Substrates of Cytochrome P450 2C9 (AID 883; active means well fitted inhibition curve with a large enough effect; further: on the % scale 0 is the no-effect control and ±100 the full control effect; nearly all actives have a fitted effect of over 60% in size); settings: recombinant CYP2C9, luciferin-H luminescence, 60 min; series mostly up to 11.4 µM
Cytochrome P450 2C9 (Homo sapiens), sequence (P11712 whole entry, looked up): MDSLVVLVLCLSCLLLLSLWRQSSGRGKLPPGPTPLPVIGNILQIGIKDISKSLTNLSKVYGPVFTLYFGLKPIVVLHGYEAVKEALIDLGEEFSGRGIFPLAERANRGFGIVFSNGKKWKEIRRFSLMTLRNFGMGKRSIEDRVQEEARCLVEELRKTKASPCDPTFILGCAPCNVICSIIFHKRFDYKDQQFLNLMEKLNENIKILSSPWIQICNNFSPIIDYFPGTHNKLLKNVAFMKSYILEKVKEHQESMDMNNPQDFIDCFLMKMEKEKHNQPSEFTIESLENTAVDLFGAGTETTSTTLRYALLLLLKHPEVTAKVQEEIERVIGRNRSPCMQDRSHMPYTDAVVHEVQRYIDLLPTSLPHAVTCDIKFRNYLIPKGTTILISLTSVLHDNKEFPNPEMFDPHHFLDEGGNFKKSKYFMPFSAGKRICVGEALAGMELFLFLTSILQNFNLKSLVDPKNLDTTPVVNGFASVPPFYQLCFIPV
In short: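 Inhibition of CYP2C9 is scored as loss of luminescence, with 57uM sulphaphenazole defining 100% inhibition. Substrate Luciferin-H is used at 100uM, equal to its KM; enzyme at 10nM in 25mM KPO4, 60 min at 37C with NADPH regeneration.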

NS(=O)(=O)c1cc(Br)c(N=Nc2ccc(O)c3ncccc23)c(Br)c1
active: Potency [3] 1.26 µM
inactive: Potency [1] > 11.4 µM | activity change, negative = inhibition [2] -0.828% | activity change, negative = inhibition [4] 10.5% | activity, negative = inhibition [5] 21.9% | Potency [6] > 46 µM | Potency [7] > 9.22 µM | Potency [8] | Potency [9] | Potency [10]

CCOC(=O)c1c(C)c(C)n2c1NC(=O)C2
active: Potency [3] 2 µM
inactive: Potency [1] > 11.4 µM | activity change, negative = inhibition [2] 3.42% | activity change, negative = inhibition [4] -19.4% | activity, negative = inhibition [5] -3.92% | Potency [6] > 46 µM | Potency [7] > 9.22 µM | Potency [8] | Potency [9]

CCOC(=O)Nc1nc(-c2ccccc2)c(C)s1
inactive: Potency [1] > 11.4 µM | activity change, negative = inhibition [2] -8.11% | activity change, negative = inhibition [4] -9.95% | activity, negative = inhibition [5] 1.24% | Potency [6] > 46 µM | Potency [7] > 9.22 µM | Potency [8] | Potency [9]
active: Potency [3] 0.2 µM

C/C(CC/C(C)=N/O)=N/O
inactive: Potency [1] > 11.4 µM | activity change, negative = inhibition [2] 4.13% | activity change, negative = inhibition [3] -12.6% [at 2.29 µM] | activity change, negative = inhibition [4] 2.59% | activity, negative = inhibition [5] -4.99% | Potency [6] > 46 µM | Potency [7] > 9.22 µM | Potency [8] | Potency [9]

N#C[C@@H](N=Nc1ccccc1C(=O)O)C(N)=O
inactive: Potency [1] > 11.4 µM | activity change, negative = inhibition [2] 9.26% | Potency [3] | activity change, negative = inhibition [4] -8.71% | activity, negative = inhibition [5] -29.4% | Potency [6] > 46 µM | Potency [7] > 9.22 µM | Potency [8] | Potency [9]

Nc1ccccc1CCCC(=O)O
inactive: Potency [1] > 11.4 µM | activity change, negative = inhibition [2] -5.22% | Potency [3] | activity change, negative = inhibition [4] 0.568% | activity, negative = inhibition [5] 4.31% | Potency [6] > 46 µM | Potency [7] > 9.22 µM | Potency [8] | Potency [9]

O=C(O)[C@H](Cc1cc(I)c(O)c(I)c1)C1CCCCC1
inactive: Potency [1] > 11.4 µM | activity change, negative = inhibition [2] -29.2% | activity change, negative = inhibition [3] -8.8% [at 2.29 µM] | activity change, negative = inhibition [4] 1.46% | activity, negative = inhibition [5] -16% | Potency [6] > 46 µM | Potency [7] > 9.22 µM | Potency [8] | Potency [9]

Cc1ccc(NC(=O)c2ccccc2C(=O)O)cc1C
active: Potency [3] 3.98 µM
inactive: Potency [1] > 11.4 µM | activity change, negative = inhibition [2] -1.74% | activity change, negative = inhibition [4] -27.9% | activity, negative = inhibition [5] -5.42% | Potency [6] > 46 µM | Potency [7] > 9.22 µM | Potency [8] | Potency [9]

[N-]=[N+]=NC[C@@H]1O[C@@H](n2cnc3c(N)ncnc32)[C@@H]2O[C@@H]21
inactive: Potency [1] > 11.4 µM | activity change, negative = inhibition [2] 8.89% | Potency [3] | activity change, negative = inhibition [4] 10.3% | activity, negative = inhibition [5] -3.75% | Potency [6] > 46 µM | Potency [7] > 9.22 µM | Potency [8] | Potency [9]

C[N+](C)(C)[C@H](Cc1c[nH]c(=S)[nH]1)C(=O)O
inactive: Potency [1] > 11.4 µM | activity change, negative = inhibition [2] 4.67% | Potency [3] | activity change, negative = inhibition [4] -2.8% | activity, negative = inhibition [5] 9.57% | Potency [6] > 46 µM | Potency [7] > 9.22 µM | Potency [8] | Potency [9]

CSc1ncnc2c1ncn2[C@@H]1O[C@@H](CO)[C@H](O)O[C@@H]1O
inactive: Potency [1] > 11.4 µM | activity change, negative = inhibition [2] -6.79% | activity change, negative = inhibition [3] -5.2% [at 2.29 µM] | activity change, negative = inhibition [4] 22.2% | activity, negative = inhibition [5] 22.9% | Potency [6] > 46 µM | Potency [7] > 9.22 µM | Potency [8] | Potency [9]

O=C(O)C(Cc1ccccc1-c1ccccc1)C(=O)O
inactive: Potency [1] > 11.4 µM | activity change, negative = inhibition [2] 12.3% | Potency [3] | activity change, negative = inhibition [4] 3.57% | activity, negative = inhibition [5] -0.388% | Potency [6] > 46 µM | Potency [7] > 9.22 µM | Potency [8] | Potency [9]

O=[N+]([O-])c1ccc(Cl)c(CNc2ncnc3c2ncn3[C@@H]2CCCCO2)c1
inactive: Potency [1] > 11.4 µM | activity change, negative = inhibition [2] -3.17% | activity change, negative = inhibition [4] 6.3% | activity, negative = inhibition [5] 1.26% | Potency [6] > 46 µM | Potency [7] > 9.22 µM | Potency [8] | Potency [9]
active: Potency [3] 5.01 µM

CC(C)(CC(=O)Nc1ccccc1)C(=O)O
inactive: Potency [1] > 11.4 µM | activity change, negative = inhibition [2] -3.37% | Potency [3] | activity change, negative = inhibition [4] -4.05% | activity, negative = inhibition [5] 2.37% | Potency [6] > 46 µM | Potency [7] > 9.22 µM | Potency [8] | Potency [9]

O=C(O)Cn1ccnc1[N+](=O)[O-]
inactive: Potency [1] > 11.4 µM | activity change, negative = inhibition [2] 9.71% | Potency [3] | activity change, negative = inhibition [4] -1.99% | activity, negative = inhibition [5] 6.87% | Potency [6] > 46 µM | Potency [7] > 9.22 µM | Potency [8] | Potency [9]

CCOC(=O)[C@@H](O)Cc1cnc2ccccc2n1
active: Potency [3] 3.16 µM
inactive: Potency [1] > 11.4 µM | activity change, negative = inhibition [2] 5.54% | activity change, negative = inhibition [4] -6.57% | activity, negative = inhibition [5] -5.21% | Potency [6] > 46 µM | Potency [7] > 9.22 µM | Potency [8] | Potency [9]
